Reference: PubChem BioAssay (NCI)
This is part of a sample that, as a whole, favours compounds with a hit. Of some 79,000 tested, about 15% had one in any assay. Calls of active or inactive are those of the source. No stated cut-off is given here; in the data, active means growth inhibition above about 70%; inactive means the rest.

Experiments:
[1] = NCI Yeast Anticancer Drug Screen. Data for the mec2-1 strain (AID 157); settings: S. cerevisiae mec2-1 strain, stronger effect = higher value
In short: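 Using mec2-1 yeast: add compound, measure growth, express inhibition versus vehicle-treated cultures.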

[2] = NCI Yeast Anticancer Drug Screen. Data for the rad14 strain (AID 159);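 further: 0% = growth of vehicle-treated control cultures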; settings: S. cerevisiae rad14 strain growth inhibition, stronger effect = higher value
In short: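 A mutant yeast strain defective in DNA damage repair is treated with compound; inhibition of its growth is scored against untreated, vehicle-exposed cultures.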

[3] = NCI Yeast Anticancer Drug Screen. Data for the sgs1 mgt1 strain (AID 161);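 further: 0% = growth of cultures given vehicle only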; settings: S. cerevisiae sgs1 mgt1 strain, stronger effect = higher value
In short: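 This yeast growth screen uses a strain with defined DNA-repair lesions; compound-treated growth is compared with vehicle-treated growth.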

[4] = NCI Yeast Anticancer Drug Screen. Data for the CLN2oe strain (AID 163);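 further: 0% = growth of vehicle-only control cultures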; settings: S. cerevisiae CLN2oe strain, stronger effect = higher value
In short: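 Whole-cell yeast growth assay. A strain engineered for altered cell-cycle control received compound, and inhibition relative to vehicle-treated cultures was recorded.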

[5] = NCI Yeast Anticancer Drug Screen. Data for the cln2 rad14 strain (AID 165);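 further: 0% = growth equal to vehicle treated cultures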; settings: S. cerevisiae cln2 rad14 strain, stronger effect = higher value
In short: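 Yeast strain cln2 rad14, bearing defects in cell cycle control and DNA repair, serves as the test system; values reflect growth inhibition compared with vehicle.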

[6] = NCI Yeast Anticancer Drug Screen. Data for the bub3 strain (AID 167); settings: S. cerevisiae bub3 mutant strain, stronger effect = higher value
In short: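 Steps: expose the mutant yeast strain to compound; grow alongside vehicle-treated cultures; measure growth; express inhibition against the vehicle cultures.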

[7] = NCI Yeast Anticancer Drug Screen. Data for the wt2 strain (AID 169);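 further: 0% = growth of vehicle-treated yeast cultures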; settings: S. cerevisiae wt2 strain growth inhibition, stronger effect = higher value
In short: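 Treated yeast vs. vehicle-treated yeast: growth inhibition determined.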

[8] = NCI Yeast Anticancer Drug Screen. Data for the mlh1 strain (AID 171);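 further: 0% = growth of vehicle-treated control cultures of the same strain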; settings: S. cerevisiae mlh1 strain growth inhibition, stronger effect = higher value
In short: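 A yeast strain with a defined genetic lesion serves as the test organism. Cultures receive compound or vehicle, and growth is measured.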

[9] = NCI Yeast Anticancer Drug Screen. Data for the sgs1 strain (AID 173);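 further: 0% = growth of vehicle-only control cultures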; settings: S. cerevisiae sgs1 mutant, stronger effect = higher value
In short: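 A genetically defined yeast mutant is incubated with the test compound, and its growth is compared to that of the same strain given vehicle.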

[10] = NCI Yeast Anticancer Drug Screen. Data for the mlh1 rad18 strain (AID 175); settings: S. cerevisiae mlh1 rad18 strain growth inhibition, stronger effect = higher value
In short: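 Steps: expose repair-defective yeast to compound; measure growth; express inhibition against vehicle-treated controls.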

[11] = NCI Yeast Anticancer Drug Screen. Data for the rad18 strain (AID 177); settings: S. cerevisiae rad18 mutant growth inhibition, stronger effect = higher value
In short: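 Measured value is growth inhibition of a yeast strain bearing a DNA repair alteration, referenced to vehicle-treated cells.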

[12] = NCI Yeast Anticancer Drug Screen. Data for the rad52 strain (AID 147);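 further: 0% = growth of vehicle-treated control cultures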; settings: S. cerevisiae rad52 mutant growth inhibition, stronger effect = higher value
In short: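 Here a repair-compromised yeast strain receives each compound; its growth is then quantified and normalised to vehicle-only controls.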

[13] = NCI Yeast Anticancer Drug Screen. Data for the wt1 strain (AID 149);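 further: 0% = growth of vehicle-treated wt1 cultures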; settings: S. cerevisiae wt1 strain (SPY 50644) growth inhibition, stronger effect = higher value
In short: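 Compounds are added to wt1 yeast cultures. Growth is then measured. Inhibition is expressed relative to vehicle-treated controls.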

[14] = NCI Yeast Anticancer Drug Screen. Data for the rad50EPP+ strain (AID 151);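 further: 0% = growth of vehicle-treated control cultures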; settings: S. cerevisiae rad50 mutant strain, stronger effect = higher value
In short: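 Read-out is yeast growth inhibition relative to vehicle; cells used were the rad50EPP+ strain.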

[15] = NCI Yeast Anticancer Drug Screen. Data for the mgt1 strain (AID 153); settings: S. cerevisiae mgt1 mutant growth inhibition, stronger effect = higher value
In short: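 Measured: inhibition of mgt1 yeast growth by compound, normalized to vehicle-treated cultures.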

[16] = NCI Yeast Anticancer Drug Screen. Data for the rad50 strain (AID 155);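 further: 0% = growth of vehicle-only cultures of the same strain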; settings: S. cerevisiae rad50 strain growth inhibition, stronger effect = higher value
In short: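 Inhibition values express reduced yeast growth in compound-treated cultures relative to vehicle-treated controls.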

[17] = at 5.0 µM (retest, dose inferred, filed as 0.5)
[18] = at 50.0 µM (retest, dose inferred, filed as 5.0)

Measured: growth inhibition

Cc1c([N+](=O)[O-])oc2ccc3ccccc3c12
active: [1]; [18] 90% | [1]; at 50.0 µM 94.8% | [1]; at 100.0 µM 91% | [2]; at 3.7 µM 84% | [2]; at 11.0 µM 86% | [2]; at 33.0 µM 96% | [2]; at 100.0 µM 93% | [3]; [17] 76% | [3]; [18] 92% | [3]; at 50.0 µM 84.4% | [5]; [17] 81% | [5]; [18] 96% | [5]; at 50.0 µM 97% | [9]; at 11.0 µM 78% | [9]; at 33.0 µM 86% | [9]; at 100.0 µM 89% | [10]; [17] 82% | [10]; [18] 94% | [10]; at 50.0 µM 95.3% | [11]; at 1.2 µM 95% | [11]; at 3.7 µM 96% | [11]; at 11.0 µM 96% | [11]; at 33.0 µM 95% | [11]; at 100.0 µM 94%
inactive: [1]; [17] 18% | [1]; at 11.0 µM 21% | [1]; at 33.0 µM 51% | [2]; at 1.2 µM 43% | [4]; at 1.2 µM -6% | [4]; at 3.7 µM -8% | [4]; at 11.0 µM -6% | [4]; at 33.0 µM 3% | [4]; at 100.0 µM 6% | [6]; at 1.2 µM -11% | [6]; at 3.7 µM -17% | [6]; [17] -66% | [6]; at 11.0 µM -11% | [6]; at 33.0 µM -18% | [6]; [18] -11% | [6]; at 50.0 µM 12.4% | [6]; at 100.0 µM 0% | [7]; at 1.2 µM 1% | [7]; at 3.7 µM 2% | [7]; at 11.0 µM 6% | [7]; at 33.0 µM 14% | [7]; at 100.0 µM 26% | [8]; at 1.2 µM -1% | [8]; at 3.7 µM 1% | [8]; at 11.0 µM -2% | [8]; at 33.0 µM 15% | [8]; at 100.0 µM 35% | [9]; at 1.2 µM 49% | [9]; at 3.7 µM 69%

Cc1cccc(NC(=O)CBr)c1
inactive: [12]; at 1.2 µM 3% | [12]; at 3.7 µM 41% | [13]; at 1.2 µM 1% | [13]; at 3.7 µM 24% | [14]; at 1.2 µM -10% | [14]; at 3.7 µM -3% | [14]; at 11.0 µM 26% | [15]; at 1.2 µM -2% | [15]; at 3.7 µM 22% | [16]; at 1.2 µM 6% | [16]; [17] 21% | [1]; at 1.2 µM 7% | [1]; at 3.7 µM 44% | [1]; [17] 1% | [2]; at 1.2 µM -27% | [2]; at 3.7 µM 57% | [3]; [17] 49% | [4]; at 1.2 µM 2% | [4]; at 3.7 µM 22% | [5]; [17] 34% | [6]; at 1.2 µM 13% | [6]; at 3.7 µM 58% | [6]; [17] 63% | [7]; at 1.2 µM 1% | [7]; at 3.7 µM 33% | [8]; at 1.2 µM -2% | [8]; at 3.7 µM 46% | [9]; at 1.2 µM 9% | [9]; at 3.7 µM 55% | [10]; [17] 45% | [11]; at 1.2 µM 5% | [11]; at 3.7 µM 39%
active: [12]; at 11.0 µM 97% | [12]; at 33.0 µM 98% | [12]; at 100.0 µM 99% | [13]; at 11.0 µM 98% | [13]; at 33.0 µM 99% | [13]; at 100.0 µM 98% | [14]; at 33.0 µM 96% | [14]; at 100.0 µM 99% | [15]; at 11.0 µM 99% | [15]; at 33.0 µM 99% | [15]; at 100.0 µM 99% | [16]; at 3.7 µM 73% | [16]; at 11.0 µM 97% | [16]; at 33.0 µM 99% | [16]; [18] 99% | [16]; at 50.0 µM 99.2% | [16]; at 100.0 µM 99% | [1]; at 11.0 µM 98% | [1]; at 33.0 µM 99% | [1]; [18] 99% | [1]; at 50.0 µM 99.7% | [1]; at 100.0 µM 99% | [2]; at 11.0 µM 99% | [2]; at 33.0 µM 99% | [2]; at 100.0 µM 99% | [3]; [18] 99% | [3]; at 50.0 µM 99.2% | [4]; at 11.0 µM 96% | [4]; at 33.0 µM 98% | [4]; at 100.0 µM 98% | [5]; [18] 99% | [5]; at 50.0 µM 99.1% | [6]; at 11.0 µM 97% | [6]; at 33.0 µM 98% | [6]; [18] 98% | [6]; at 50.0 µM 99.6% | [6]; at 100.0 µM 99% | [7]; at 11.0 µM 98% | [7]; at 33.0 µM 99% | [7]; at 100.0 µM 99% | [8]; at 11.0 µM 99% | [8]; at 33.0 µM 99% | [8]; at 100.0 µM 99% | [9]; at 11.0 µM 99% | [9]; at 33.0 µM 99% | [9]; at 100.0 µM 99% | [10]; [18] 99% | [10]; at 50.0 µM 99.3% | [11]; at 11.0 µM 97% | [11]; at 33.0 µM 99% | [11]; at 100.0 µM 99%

CCOC(=O)C1=C(C(=O)OCC)C2(c3ccccc3)N(O1)c1ccccc1C2(C)C (centres undefined)
active: [12]; at 100.0 µM 71% | [15]; at 100.0 µM 78% | [1]; at 100.0 µM 74% | [3]; [17] 71% | [3]; [18] 71% | [3]; at 50.0 µM 79.8% | [4]; at 100.0 µM 79% | [6]; at 100.0 µM 77% | [7]; at 100.0 µM 75% | [8]; at 100.0 µM 80% | [9]; at 100.0 µM 81%
inactive: [12]; at 1.2 µM -3% | [12]; at 3.7 µM -2% | [12]; at 11.0 µM 0% | [12]; at 33.0 µM 3% | [13]; at 1.2 µM -2% | [13]; at 3.7 µM -5% | [13]; at 11.0 µM -4% | [13]; at 33.0 µM -1% | [13]; at 100.0 µM 54% | [14]; at 1.2 µM -6% | [14]; at 3.7 µM -7% | [14]; at 11.0 µM -5% | [14]; at 33.0 µM -6% | [14]; at 100.0 µM 15% | [15]; at 1.2 µM -1% | [15]; at 3.7 µM 0% | [15]; at 11.0 µM -1% | [15]; at 33.0 µM -3% | [16]; at 1.2 µM -1% | [16]; at 3.7 µM -2% | [16]; [17] 54% | [16]; at 11.0 µM -3% | [16]; at 33.0 µM -1% | [16]; [18] 54% | [16]; at 50.0 µM 63% | [16]; at 100.0 µM 67% | [1]; at 1.2 µM -3% | [1]; at 3.7 µM -3% | [1]; [17] 35% | [1]; at 11.0 µM -5% | [1]; at 33.0 µM -7% | [1]; [18] 35% | [1]; at 50.0 µM 27.5% | [2]; at 1.2 µM 0% | [2]; at 3.7 µM -4% | [2]; at 11.0 µM -3% | [2]; at 33.0 µM -8% | [2]; at 100.0 µM 62% | [4]; at 1.2 µM -4% | [4]; at 3.7 µM -2% | [4]; at 11.0 µM -4% | [4]; at 33.0 µM -5% | [5]; [17] 6% | [5]; [18] 6% | [5]; at 50.0 µM 43.3% | [6]; at 1.2 µM -6% | [6]; at 3.7 µM -5% | [6]; [17] 31% | [6]; at 11.0 µM 8% | [6]; at 33.0 µM 13% | [6]; [18] 31% | [6]; at 50.0 µM 44.4% | [7]; at 1.2 µM -2% | [7]; at 3.7 µM -3% | [7]; at 11.0 µM -2% | [7]; at 33.0 µM 0% | [8]; at 1.2 µM -3% | [8]; at 3.7 µM -6% | [8]; at 11.0 µM -5% | [8]; at 33.0 µM -3% | [9]; at 1.2 µM -5% | [9]; at 3.7 µM -5% | [9]; at 11.0 µM -6% | [9]; at 33.0 µM -2% | [10]; [17] 32% | [10]; [18] 32% | [10]; at 50.0 µM 15.4% | [11]; at 1.2 µM -4% | [11]; at 3.7 µM -11% | [11]; at 11.0 µM -12% | [11]; at 33.0 µM -4% | [11]; at 100.0 µM 68%
